Six1-Eya2 blk – Six1/Eya2 interaction inhibition; Q15475+O00167; AlphaScreen GST-Six1/His-Eya2 binding, biochemical; stronger effect = lower value; activity change, % (concentration not given with the values); hit rate 0.56% among 360,000; in the data active means activity change below about -65%; inconclusive means mostly about -30% to -63%
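AlphaScreen luminescence read after one hour at 37 °C in darkness. Pin-transferred compounds met GST-Six1 and His-Eya2 protein (5X stock 250 nM/500 nM) plus glutathione donor and Ni-chelate acceptor beads (5X, 50 ug/mL).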
TDP1 inh – blocks human tyrosyl-DNA phosphodiesterase 1; Q9NUW8; hit rate 0.28% among 350,000; recombinant TDP1, AlphaScreen DNA substrate cleavage; Potency, µM (series often up to 130 µM), usual class: inhibitors; further: nearly all actives have a fitted effect of over 40% in size
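Here, a 5' biotin and 3' phosphotyrosine-FITC DNA oligonucleotide reports Tdp1 activity: intact substrate bridges AlphaScreen beads, while cleavage leaves a 3' phosphate and drops signal. All incubations at room temperature.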
IL1B secr inh – inflammasome signaling inhibition, IL-1 beta readout; THP-1 LPS/ATP IL-1B secretion, AlphaLISA, 16 h; stronger effect = lower value; AID 743279; activity change, % at 57.5 µM; hit rate 4.7% among 360,000; in the data active means activity change below about -50%; inconclusive means mostly about -30% to -49%
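THP-1 cells pretreated 1 hr with compounds (up to 57.5 uM final), then stimulated with LPS (250 ng/mL final) plus ATP (1.25 mM final); secreted IL-1B measured by AlphaLISA after 16 hr, decreased signal indicating inhibition.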
DT40 TDP1 no CPT – qHTS for Inhibitors of human tyrosyl-DNA phosphodiesterase 1 (TDP1): qHTS in cells in absence of CPT | DT40 Tdp1-/- hTDP1 cells, no CPT, ATP luminescence, 48 h | Potency, µM (highest dose often 46.2 µM), most hits filed as inhibitors | hit rate 15% among 420,000; further: nearly all actives have a fitted effect of over 55% in size
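Chicken DT40 Tdp1-/- cells stably complemented with human TDP1 were seeded at 400 cells/well with DMSO in place of 20 nM camptothecin. After compound pinning, cells grew at least 48 hr at 37 °C; viability read by CellTiter-Glo luminescence.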
CtBP-E1A blk – CtBP/E1A binding inhibition; AlphaScreen GST-E1A/His-CtBP binding, 1536-well; stronger effect = lower value; activity change, % (no concentration beside the values); hit rate 0.49% among 340,000; AID 651724; in the data active means activity change below about -65%; inconclusive means mostly about -30% to -63%
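AlphaScreen with 125 nM GST-E1A and 125 nM His-CtBP (5X stocks) in Tris pH 8.0, 300 mM NaCl, BSA, Tween 20, TCEP. Compounds preincubated 2 h at 37 deg C, then glutathione donor/nickel acceptor beads added for 1 h at 37 deg C in dark.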
TDP1 cell CPT – DT40-hTDP1 cell growth loss with CPT | chicken DT40 Tdp1-/-;hTDP1 cells + 20 nM CPT, ATP luminescence, 48 h | Potency, µM (doses to about 46.2 µM), usual class: inhibitors | hit rate 12% among 420,000 | AID 686979; further: nearly all actives have a fitted effect of over 55% in size
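Cell growth measured by CellTiter-Glo luminescence after a minimum 48 h, 37 C compound exposure with 20 nM CPT in Tdp1-knockout DT40 cells stably expressing hTDP1, seeded 400/well; qHTS titration format.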
Each line names hits and unclear results; the compound was inactive in the other large screens. Rows were chosen to be rich in hits. Some 18% of all compounds tested hit in one or more screens of this group. Unless noted, the call rests on the fitted dose curve; in most records, active means well fitted curve in the direction sought with a large enough effect; inconclusive means small, poorly fitted or top-dose-only effect, or another doubt; inactive means no such curve, though single readings can be large; an effect the other way counts as inactive or inconclusive.

COc1cccc(CNS(=O)(=O)c2ccc3c(c2)C(C(C)C)C(=O)N3)c1 (stereo unspecified)	DT40 TDP1 no CPT 13µM, TDP1 cell CPT inconclusive (no result: Six1-Eya2 blk, IL1B secr inh, CtBP-E1A blk)
CCN1C(=O)/C(=C2/C=Cc3ccccc3N2C)OC1=S	none
COc1cc(C2CC(=O)Nc3n[nH]c(-c4ccccc4)c32)cc(OC)c1OC (stereo unspecified)	DT40 TDP1 no CPT 15µM, TDP1 cell CPT 8.2µM
Cn1cnc([N+](=O)[O-])c1Sc1nc(N)nc2c1ncn2C1CC(O)C(CO)O1 (stereo unspecified)	DT40 TDP1 no CPT 13µM, TDP1 cell CPT inconclusive (no result: TDP1 inh)
COC(=O)c1sc(NC(=O)COc2c(C)cccc2C)nc1C	DT40 TDP1 no CPT 11.6µM
CCN1C(=O)c2ccccc2S(=O)(=O)c2ccc(C(=O)NCc3ccc(F)cc3)cc21	DT40 TDP1 no CPT 23.1µM, TDP1 cell CPT inconclusive (no result: Six1-Eya2 blk, IL1B secr inh, CtBP-E1A blk)
CC(=O)Nc1cccc(/C(C)=N/NC(=S)NC(C)C)c1	DT40 TDP1 no CPT 4.61µM, TDP1 cell CPT 3.66µM
CCOC(=O)N1CCN(CC(O)c2ccccc2)CC1 (stereo unspecified)	none (no result: CtBP-E1A blk)
NC(=O)c1ccc(Nc2nc(C(N)c3ccccc3Cl)cs2)cc1 (stereo unspecified)	DT40 TDP1 no CPT inconclusive, TDP1 cell CPT inconclusive (no result: TDP1 inh)
CCOc1ccc(-n2c(C)cc(/C=N/N(C)C)c2C)cc1	DT40 TDP1 no CPT 7.3µM, TDP1 cell CPT 9.2µM
COc1ccc(CCNC(=O)C(C)n2nc(C)c3c(C)n(-c4ccc(C)cc4)nc3c2=O)c(OC)c1 (stereo unspecified)	IL1B secr inh -50, DT40 TDP1 no CPT inconclusive, TDP1 cell CPT 23µM
CCCn1c(SCC(=O)N2CCc3ccccc32)nnc1-c1ccco1	TDP1 cell CPT inconclusive
Cn1c2ccccc2c(=O)c2cc(C#CC3(O)CCCCC3)ccc21	IL1B secr inh -53, DT40 TDP1 no CPT inconclusive, TDP1 cell CPT 16µM (no result: TDP1 inh)
Cc1ccc(CNc2nc(NC(C)C)nc3ccsc23)c(C)c1	DT40 TDP1 no CPT inconclusive, TDP1 cell CPT 23.1µM (no result: TDP1 inh)
CCCN1C(=O)/C(=N\OCC(=O)NC23CC4CC(CC(C4)C2)C3)c2ccccc21	DT40 TDP1 no CPT 16µM, TDP1 cell CPT 16µM
CC(C)c1nnc(NC(=O)CCc2ccccc2)s1	none (no result: TDP1 inh)
CCOc1ccc2nc(N3CCCC(C(=O)NCc4ccc(C)cc4)C3)sc2c1 (stereo unspecified)	DT40 TDP1 no CPT inconclusive, TDP1 cell CPT inconclusive (no result: Six1-Eya2 blk, IL1B secr inh, CtBP-E1A blk)
COc1ccc(-c2cn3cccnc3n2)cc1NC(=O)c1c(F)cccc1F	DT40 TDP1 no CPT 26µM, TDP1 cell CPT inconclusive (no result: Six1-Eya2 blk, IL1B secr inh, CtBP-E1A blk)
CCCc1nc2c3ccccc3ccn2c1Cc1ccc(C)cc1	DT40 TDP1 no CPT inconclusive, TDP1 cell CPT 21µM (no result: TDP1 inh)
COc1cc(/C=N/N2CCOCC2)ccc1OCc1ccc(Cl)cc1	DT40 TDP1 no CPT inconclusive
COc1ccc(Cl)cc1NC(=O)c1ccc2nc(Cc3ccccc3)oc2c1	DT40 TDP1 no CPT inconclusive, TDP1 cell CPT inconclusive (no result: Six1-Eya2 blk, IL1B secr inh, CtBP-E1A blk)
N#Cc1ccc2c(c1)nc1ccccn12	none
CCOc1ccc(Sc2cc(C(=O)NCc3ccccc3Cl)c3ccccc3n2)cc1	DT40 TDP1 no CPT 13µM, TDP1 cell CPT inconclusive (no result: Six1-Eya2 blk, IL1B secr inh, CtBP-E1A blk)
O=C(NCc1cccnc1)c1cc(C2CCCN(C(=O)c3cccc(O)c3)C2)on1 (stereo unspecified)	none (no result: TDP1 inh)
O=C1COc2ccc(C(=O)CSc3nnc(Cc4cccs4)n3-c3ccccc3)cc2N1	DT40 TDP1 no CPT 9.2µM, TDP1 cell CPT inconclusive
CC(=O)c1sc(NC(=O)c2cc3c(C)nn(-c4ccccc4)c3s2)nc1C	none
